Data as given in PubChem BioAssay.
“And” between values parts separate entries of the source, which are not always exact repeats. Identical values can stand only once. A number with no mark means an inactive call. How the calls were made is not given here.

system: Aerobactin synthetase IucA (Klebsiella pneumoniae hvKP1); assay: IucA enzyme inhibition, primary screen, biochemical, Spectrum library (AID 1346200); conditions: malachite green pyrophosphate, A620, at 8 µM, active compounds read low;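 further: 100% = wells without compound and 0% = wells lacking enzyme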

Row | Compound | activity remaining
1 | CC1(C)CC[C@]2(C(=O)O)CC[C@]3(C)C(=CCC4[C@@]5(C)CC[C@@H](O)C(C)(C)C5CC[C@]43C)C2C1 (stereo not given in full) | 118%
2 | CC(=O)Nc1ccccc1 | 103%
3 | O=C1c2ccccc2C(=O)C1c1ccccc1 | 121%
4 | CC(=O)CC(c1ccccc1)c1c(O)c2ccccc2oc1=O (stereo not given) | 118%
5 | COc1cc2c(cc1OC)-c1cc3ccc(OC)c(OC)c3c[n+]1CC2 | 97.8% and 112%
6 | CC(C)N=C(N)/N=C(\N)Nc1ccc(Cl)cc1 | 102%
7 | CC(=O)O[C@@H]1CC2C(C)(CC[C@H](O)C2(C)C)C2CC[C@]3(C)C(=CC(=O)O[C@H]3c3ccoc3)C21C (stereo not given in full) | 95.5%
8 | S=P(N1CC1)(N1CC1)N1CC1 | 89.8%
9 | CN(C)CC/C=C1\c2ccccc2Sc2ccc(Cl)cc21 | 110%
10 | C[C@H](CC(=O)C1OC1(C)C)[C@H]1C(=O)C[C@@]2(C)C3=CCC4C(C)(C)[C@@H](O[C@@H]5OC[C@@H](O)[C@H](O)[C@H]5O)CC[C@@]45C[C@@]35[C@@H](O)C[C@]12C (stereo not given in full) | 91.8%
11 | CC(=O)O[C@H]1C[C@@]2(C)[C@@H](C[C@@H](O)C3[C@]2(C)CC[C@H]2[C@H](C)[C@H](O)CC[C@]32C)/C1=C(/CCC=C(C)C)C(=O)O (stereo not given in full) | 110%
12 | CC(C)c1c(O)ccc2c1CCC1[C@@](C)(C=O)CCC[C@]21C (stereo not given in full) | 99.8%
13 | C[C@]12CCC3c4ccc(OS(=O)(=O)O)cc4CCC3C1CC[C@H]2O (stereo not given in full) | 102%
14 | O=C1C(=O)c2ccccc2C(O)=C1C1CCC(c2ccc(Cl)cc2)CC1 (stereo not given) | 101%
15 | CCC(=O)c1c(O)cc(O)cc1O | 116%
16 | CCCOc1ccc(C(=O)OCCN(CC)CC)cc1N | 109%
17 | CNCCc1ccccn1 | 114%
18 | Cc1[nH]c(C)c(Cl)c(=O)c1Cl | 121%
19 | COc1ccc2c(c1)OC/C(=C/c1ccc(OC)c(OC)c1)C2=O | 123%
20 | Cc1[nH]ccc2c1[nH]c1cc(=O)ccc12 | 118%

Row | Compound | activity remaining
21 | NCCCC(O)(P(=O)(O)O)P(=O)(O)O | 112%
22 | Cn1cc[nH]c1=S | 99.8%
23 | CCCCC(=O)O[C@H]1CCC2C3CCc4cc(O)ccc4C3CC[C@@]21C (stereo not given in full) | 97.5%
24 | CCOc1nc2cccc(C(=O)OC(C)OC(=O)OC3CCCCC3)c2n1Cc1ccc(-c2ccccc2-c2nn[nH]n2)cc1 (stereo not given) | 104%
25 | COC(=O)C[C@H]1C(C)(C)C(=O)[C@@H]2CC3=C(CC[C@]4(C)C3=CC(=O)O[C@H]4c3ccoc3)C1(C)C2=O | 121%
26 | CC(=O)O[C@@](C)(CCC=C(C)C)C1CC=C(C)CC1 (stereo not given in full) | 91.6%
27 | O=c1cc(-c2ccc(O)c(O)c2)oc2ccccc12 | 88.4%
28 | COc1cc(C/C=C/c2ccccc2)c(OC)cc1O | 113%
29 | Oc1ccc2c(c1)OCC1c3cc4c(cc3OC21)OCO4 (stereo not given) | 87.4%
30 | C=Cc1c(C)/c2[n-]/c1=C\c1[n-]c(c(CC)c1C)/C=c1\[n-]c3c(c1C)C(=O)C(C(=O)[O-])C=3c1[n-]c(c(C)c1CCC(=O)[O-])\C=2.[Cu].[Na+].[Na+] (stereo not given) | 77.9%
31 | O=C1CC(c2ccccc2)Oc2ccccc21 (stereo not given) | 125%
32 | CC(=O)Oc1cc(OC(C)=O)c2c(c1)O[C@H](c1ccc(OC(C)=O)c(OC(C)=O)c1)[C@H](OC(C)=O)C2 | 108%
33 | O=c1cc(-c2ccc(O)cc2)oc2cc(O[C@@H]3O[C@H](CO)[C@@H](O)[C@H](O)[C@H]3O[C@@H]3OC[C@](O)(CO)[C@H]3O)cc(O)c12 | 103%
34 | C[C@@H]1CC2C3C[C@H](F)C4=CC(=O)C=C[C@]4(C)[C@@]3(F)[C@@H](O)C[C@]2(C)[C@@]1(O)C(=O)CO (stereo not given in full) | 113%
35 | OC[C@H]1O[C@@H](O[C@@H]2[C@@H](CO)O[C@](O)(CO)[C@H]2O)[C@H](O)[C@@H](O)[C@H]1O | 121%
36 | Cc1c(C(N)=O)cc([N+](=O)[O-])cc1[N+](=O)[O-] | 106%
37 | O=C(/C=C/C=C/c1ccc2c(c1)OCO2)N1CCCCC1 | 104%
38 | CC(C)CC1C(=O)N2CCC[C@H]2C2(O)O[C@](NC(=O)C3C=C4c5cccc6[nH]c(Br)c(c56)C[C@H]4N(C)C3)(C(C)C)C(=O)N12 (stereo not given in full) | 113%
39 | CC1OC(O[C@H]2/C=C/C=C/C=C/C=C/C=C/C=C/C=C/[C@H](C)[C@@H](O)[C@@H](C)[C@H](C)OC(=O)CC(O)CC(O)CCC(O)C(O)CC(O)CC3(O)C[C@H](O)C(C(=O)O)C(C2)O3)C(O)[C@H](N)C1O (stereo not given in full) | 89.3%
40 | Nc1ncnc2nc[nH]c12 | 105%
